# Bioassay records deposited in PubChem BioAssay by NMMLSC.
# Shown are actives, neighbours in structure and some others; about 1.2% of the full set was active somewhere.
# RGS8-Gao reg: regulators of human RGS8-Galphao interaction. P09471. multiplexed bead flow cytometry, RGS8-Galphao binding; actives lie on both sides. response (percent of control binding), % at 10 µM. actives 0.34% (n = 220,000). AID 1423; in the data active = response below about 60% or above about 140%; inactive = in between;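 note: Galphao activated as the GDP aluminium fluoride complex binding bead-coupled RGS8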
# Target sequence (P09471 whole entry, looked up): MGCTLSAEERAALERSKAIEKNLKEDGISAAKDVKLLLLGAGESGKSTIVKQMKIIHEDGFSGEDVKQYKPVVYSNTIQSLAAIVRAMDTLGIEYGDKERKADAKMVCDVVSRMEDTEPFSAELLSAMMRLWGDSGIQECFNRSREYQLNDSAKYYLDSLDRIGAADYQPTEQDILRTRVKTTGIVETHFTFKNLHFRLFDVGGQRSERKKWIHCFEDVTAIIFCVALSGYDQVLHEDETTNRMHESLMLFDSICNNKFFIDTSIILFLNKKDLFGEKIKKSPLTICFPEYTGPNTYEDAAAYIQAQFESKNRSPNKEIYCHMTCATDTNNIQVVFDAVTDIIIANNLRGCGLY
# GSH fluor: compound fluoresces at 488/530 nm on GSH beads. fluorescence (KMESF) at 10 µM. AID 1776. GSH beads flow cytometry, compound fluorescence 488/530 nm; active compounds read high. actives 0.25% (n = 190,000); in the data active = fluorescence above about 89;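 note: glutathione beads carrying GST-tagged Bcl family fusion proteins plus one bare bead set; values are compound well signal with DMSO vehicle wells as background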
# RGS7-Gao: human RGS7-Galphao interaction regulation; actives 0.35% (n = 220,000); binding response (% of control), % at 10 µM; AID 1439; Multiplexed bead flow cytometry, RGS7-Galphao binding; actives lie on both sides; in the data active = binding response below about 49% or above about 150%; inconclusive = no clear call, values can overlap the other calls; inactive = in between;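 note: fluorescent Galphao held in activated GDP-AlF4 state binding bead-coupled RGS7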
# Avidin bead fluor: avidin bead compound fluorescence profile; Avidin beads, compound fluorescence 488/530 nm, flow cytometry; active compounds read high; fluorescence (KMESF) at 10 µM; actives 0.38% (n = 220,000); in the data active = fluorescence above about 47
# RGS16-Gao: modulates binding between human RGS16 and Galphao | O15492+P09471 | bead-based flow cytometry RGS16-Galphao binding, fluorescence; actives lie on both sides | binding response (% of control), % at 10 µM | actives 0.38% (n = 220,000);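 note: Galphao activated by GDP with aluminum fluoride before binding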
# RGS4-Gao reg: human RGS4-Galphao interaction regulation. P09471. Multiplexed bead flow cytometry, RGS4-Galphao binding; actives lie on both sides. binding response (% of control), % at 10 µM. actives 0.33% (n = 220,000). AID 1415; in the data active = binding response below about 49% or above about 150%; inactive = in between;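 note: fluorescent Galphao activated with aluminum fluoride binding bead-coupled RGS4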
# RGS-Gao: modulates binding between human RGS4 and Galphao | actives 99% (n = 1,600) | RGS4–Galpha-o binding response, % at 10 µM | AID 1504 | shares compounds with RGS16-Gao | multiplexed bead flow cytometry, RGS–Galpha-o binding;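 note: fluorescently labeled Galpha-o bound to GDP with aluminium fluoride binding biotinylated RGS beads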
# Avidin counter: interferes with biotinylated probe binding to avidin beads; shares compounds with RGS16-Gao; 1,700 tested, under 10 active; streptavidin beads, fluorescein-biotin binding, flow cytometry; inhibition, % at 10 µM; AID 1783;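 active = inhibition above 50%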;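 note: median green fluorescence of gated singlet beads compared with DMSO control wells; 0% = DMSO wells and 100% = complete loss of bead fluorescence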
# RGS8-Gao single: confirmation of regulators of human RGS8-Galphao interaction. shares compounds with RGS16-Gao. bead-based flow cytometry RGS8-Galphao binding, fluorescence; actives lie on both sides. binding response (% of control), % at 10 µM. actives 3% (n = 1,700). AID 1836; in the data active = binding response below about 72% or above about 130%; inactive = in between;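 note: Galphao activated as GDP AlF4 complex before binding bead RGS8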
# RGS7-Gao confirm: confirmation of regulators of human RGS7-Galphao interaction; shares compounds with RGS16-Gao; bead-based flow cytometry RGS7-Galphao binding; actives lie on both sides; response (percent of control binding), % at 10 µM; actives 7.8% (n = 1,700); in the data active = response below about 75% or above about 130%; inactive = in between;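 note: fluorescent Galphao activated with GDP and aluminum fluoride binding bead-coupled RGS7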
# RGS16-Gao conf: confirmation of regulators of human RGS16-Galphao interaction. response (% of control binding), % at 10 µM. bead-based flow cytometry, RGS16-Galphao binding; actives lie on both sides. actives 4% (n = 1,700). AID 1838. shares compounds with RGS16-Gao; in the data active = response below about 74% or above about 130%; inactive = in between;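 note: Galphao activated as the GDP aluminium fluoride complex binding bead-coupled RGS16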
# RGS4-Gao confirm: confirmation of regulators of human RGS4-Galphao interaction | RGS4-Galphao binding, multiplexed bead flow cytometry; actives lie on both sides | AID 1840 | shares compounds with RGS16-Gao | binding response (% of control), % at 10 µM | actives 4% (n = 1,700); in the data active = binding response below about 74% or above about 130%; inactive = in between
# RGS19-Gao conf: RGS19-Galphao interaction regulation, single point confirmation. shares compounds with RGS16-Gao. response (percent of control binding), % at 10 µM. actives 5% (n = 1,700). bead-based flow cytometry RGS19-Galphao binding; actives lie on both sides; in the data active = response below about 50% or above about 160%; inactive = in between;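 note: 100% = no compound control and 0% = blank background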
# Target sequence (P09471 whole entry, looked up): as above
# Target sequence (P49795 whole entry, looked up): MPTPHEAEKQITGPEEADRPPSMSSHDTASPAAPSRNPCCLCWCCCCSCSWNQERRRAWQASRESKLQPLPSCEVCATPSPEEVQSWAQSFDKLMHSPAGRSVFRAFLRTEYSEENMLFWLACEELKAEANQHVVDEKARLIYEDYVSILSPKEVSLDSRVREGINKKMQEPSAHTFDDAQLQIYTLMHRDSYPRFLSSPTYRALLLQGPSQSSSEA
# * hit, by the source's call; ? = inconclusive; . = not tested or not shown; [ ] = another dose, or the depositor's remark. Unless noted, the rule behind the calls is not given here.
SMILES,RGS8-Gao reg,GSH fluor,RGS7-Gao,Avidin bead fluor,RGS16-Gao,RGS4-Gao reg,RGS-Gao,Avidin counter,RGS8-Gao single,RGS7-Gao confirm,RGS16-Gao conf,RGS4-Gao confirm,RGS19-Gao conf
CC1CCCC(C)N1C(=O)CN1C(=O)C(C)(C)Oc2ccc(C(=O)NC3CCCC3)cc21 (stereo unspecified),.,41,.,.,.,.,.,0,100,102,101,101,98
Cn1cnc([N+](=O)[O-])c1N=C(N)N,103,.,?,3,103,103,.,.,.,.,.,.,.
CCN1C(=O)/C(=C/N2CCc3ccccc3C2)SC1=S,.,.,.,.,.,.,.,2,99,99,99,97,102
O=C(O)/C=C/c1nc(-c2ccccc2)n2ccccc12,97,10,96,9,97,103,.,.,.,.,.,.,.
CCOC(=O)C(NC(=O)c1ccccc1)=C(C)C,104,47,102,6,103,103,.,.,.,.,.,.,.
CCCN(CCC)C(=O)C1CC(=O)OC12CCCCC2 (stereo unspecified),104,19,110,10,103,107,.,.,.,.,.,.,.
CC1(C)C2CCC1(C)C(OCC[N+](C)(C)CC(=O)OC1CCCCC1)C2 (stereo unspecified),114,18,118,13,106,115,.,.,.,.,.,.,.
CCOC(=O)/C(C(=O)Nc1ccccc1Cl)=C1/NC(C)(C)Cc2ccccc21,.,17,.,.,.,.,.,5,95,73*,86,85,88
CCC(OC(=O)C1=Cc2ccccc2OC1)C(=O)NC1CCCC1 (stereo unspecified),.,18,.,.,.,.,.,0,101,104,102,101,101
Clc1ccc(-n2nnc(-c3cccnc3)n2)cc1Cl,53*,17,43*,2,46,47*,.,2,104,96,103,97,97
CCCC(=O)Nc1cccn(Cc2ccccc2Br)c1=O,.,39,.,.,.,.,.,0,100,102,100,99,114
COc1ccc(Cl)cc1NC(=O)C1COc2ccccc2O1 (stereo unspecified),100,12,103,9,103,102,.,.,.,.,.,.,.
CCOC(=O)c1c[nH]c2c(C(F)(F)F)cccc2c1=O,83,13,87,5,24,89,.,.,.,.,.,.,.
CN(C)S(=O)(=O)c1cccc(-n2sc3ccccc3c2=O)c1,55*,9,?,4,17*,93,93*,.,.,.,.,.,.
O=C(NCC1CC1)NC(=O)c1c(F)cccc1Cl,42*,.,?,0,9.3*,5.7*,.,0,102,99,103,104,105
Cc1cc(C)c[n+](-c2[nH]c(=O)sc2/C=N/N=C(\N)[S-])c1,92,11,?,20,89,91,.,.,.,.,.,.,.
CCc1ccc(C2CC(c3ccco3)=NN2S(C)(=O)=O)cc1 (stereo unspecified),.,18,.,.,.,.,.,-1,99,105,98,100,92
COc1c(F)c(F)c(C(=O)Nc2ccc(N3CCN(Cc4ccccc4)CC3)cc2)c(F)c1F,175*[activator],10,128,6,449,141,141*,-1,98,100,99,99,103
C[N+](C)(CC#Cc1ccccc1)CC(=O)c1ccc(Cl)cc1,84,9,115,2,23*,114,114*,1,98,99,98,101,98
O=C(O)c1ccc(Nc2ncc([N+](=O)[O-])cc2[N+](=O)[O-])cc1,97,23,100,6,66,98,.,.,.,.,.,.,.
O=C(c1cc([N+](=O)[O-])ccc1N1CCOCC1)N1CCCC1,65,9,86,1,16*,84,84*,-2,101,98,98,102,97
CCCCOC(=O)C1[C@H]2C(=O)N(c3ccccc3CC)C[C@]23C=C[C@H]1O3 (stereo partly specified),96,28,105,16,95,97,.,.,.,.,.,.,.
CC(=O)Nc1ccc(Nc2ccc(N3C(=O)CCCC3=O)cc2[N+](=O)[O-])cc1,53*,6,47*,0,33,46*,.,-3,105,103,107,103,94
CCN(CC)S(=O)(=O)c1ccc2c(c1)nc(CCC(=O)Nc1ccc3c(c1)OCO3)n2CC,71,25,88,1,20*,82,82*,-1,100,87,98,92,102
NC(=O)CC(NC(=O)Cc1ccc(Br)cc1)c1ccc(NCc2ccc(F)cc2)c([N+](=O)[O-])c1 (stereo unspecified),103,.,?,12,103,102,.,.,.,.,.,.,.
Cc1nn(-c2ccccc2)c2nc(-c3cccs3)cc(C(=O)NN)c12,96,11,198*[activator],82*,102,115,115*,-1,102,103,100,102,108
O=C(NC(=S)Nc1ccc(N2CCCCC2)cc1)c1ccc2c(c1)OCCO2,125,6,107,14,204*[activator],107,107*,0,102,98,100,97,101
COCc1cc(C)nc(OCC(=O)N/N=C/c2ccc(O)cc2O)c1C#N,55*,7,58,11,31,55,55*,0,91,83,86,84,96
COC(=O)C1=C(N)Oc2cc(C)n(Cc3cccnc3)c(=O)c2C1c1cccc(OC)c1OC (stereo unspecified),91,28,240*[activator],148*,118,125,125*,-1,100,101,102,101,94
CCOc1ccccc1NS(=O)(=O)N(C)C,65,15,61,6,-853,11*,.,-1,100,96,98,94,102
